Among the data in PubChem BioAssay (NCI) are growth values, retold here.

This is part of a sample that, as a whole, favours compounds with a hit. Of some 83,000 tested, about 20% had one in any assay.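 96-well plates, one dose, 48 hours. Percent growth reported; active if below 10.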 Values without a mark were called inactive. Active and inactive are the calls of the source.

Among the test systems are SK-MEL-2 melanoma; EKVX NSCLC; UO-31 renal; TK-10 renal; ACHN renal; CAKI-1 renal; A498 renal; CCRF-CEM leukemia; MOLT-4 leukemia.
What all share (assay): NCI-60 one-dose screen, 48 h (100 = growth as untreated, 0 = no growth, -100 = all killed)
Common to all, as to conditions: 10 µM unless noted

As for `Cc1ccc(NC(=O)[C@]23CCC(C)(C)CC2C2=CCC4[C@@]5(C)C[C@@H](O)[C@H](O)[C@@](C)(CO)C5CC[C@@]4(C)[C@]2(C)CC3)cc1` (stereo partly drawn), the growth in the assay with SK-MEL-2 melanoma was 34.1%; in the assay on EKVX NSCLC, 24.4%; with UO-31 renal, 25.4%; in the assay with TK-10 renal it was 48%; in the assay with ACHN renal it was 23.7%; in the assay with CAKI-1 renal it was 29.2%. Also, the figures for the growth with A498 renal, in the assay on CCRF-CEM leukemia and in the assay with MOLT-4 leukemia were -1.05% (active), -1.64% (active) and 0.258% (active), respectively.

For `COc1ccc(NC(=O)[C@H](C)N)cc1C(=O)Nc1cccc(C2CC(=O)c3c(cc(OC)c(OC)c3OC)O2)c1` (stereo partly drawn), the growth in the assay with SK-MEL-2 melanoma is 101%; with EKVX NSCLC, 97.2%; with UO-31 renal it was 73%; with TK-10 renal it was 102%; in the assay on ACHN renal it was 87.1%; in the assay on CAKI-1 renal, 82%. The growth in the assay with A498 renal is 97%; in the assay on CCRF-CEM leukemia it was 57.4%; in the assay on MOLT-4 leukemia, 59.8%.

Consider `CC(=O)OC[C@@]1(C)C2CC[C@]3(C)C(CC=C4C5CC(C)(C)CC[C@]5(C(=O)Nc5ccc(C)cc5)CC[C@]43C)[C@@]2(C)C[C@@H](OC(C)=O)[C@@H]1OC(C)=O` (stereo partly drawn), for which the growth was 39.4% with SK-MEL-2 melanoma; 32.4% in the assay with EKVX NSCLC; 40.9% with UO-31 renal; 53.2% in the assay on TK-10 renal; 38.9% in the assay on ACHN renal; 45.8% in the assay on CAKI-1 renal. The growth is 67.1% in the assay with A498 renal, 32.8% in the assay with CCRF-CEM leukemia and 34.4% with MOLT-4 leukemia.

On to `CC(C)CSc1nc(NCCc2c[nH]c3ccccc23)c(C#N)c(-c2ccc(Cl)cc2)n1`, for which the growth is 90.1% in the assay on SK-MEL-2 melanoma; 46.1% in the assay on EKVX NSCLC; 65.1% with UO-31 renal; 108% in the assay on TK-10 renal; 67.4% in the assay on ACHN renal; 50.1% in the assay with CAKI-1 renal. Besides, the growth in the assay with A498 renal is 113%; in the assay on CCRF-CEM leukemia, 20.6%; in the assay with MOLT-4 leukemia, 20.8%.

For `CC(C)CSc1nc(NCCc2c[nH]c3ccccc23)c(C#N)c(-c2ccc(F)cc2)n1`, the growth with SK-MEL-2 melanoma was 78.9%; in the assay with EKVX NSCLC it was 45.9%; in the assay on UO-31 renal it was 70.3%; in the assay on TK-10 renal it was 92.4%; with ACHN renal it was 59.6%; in the assay on CAKI-1 renal, 49.2%. Also, the growth is 92.8% in the assay with A498 renal, 22.1% with CCRF-CEM leukemia and 27.9% in the assay on MOLT-4 leukemia.

Turning to `Clc1cccc(N/N=C/c2c[nH]c3ccc(Br)cc23)n1`, the growth in the assay on SK-MEL-2 melanoma was 27.4%; with EKVX NSCLC, 33.9%; in the assay on UO-31 renal, 7.66% (active); in the assay on TK-10 renal, 63.9%; with ACHN renal, 10.6%; in the assay on CAKI-1 renal, 11.7%. The results for the growth in the assay on A498 renal, in the assay with CCRF-CEM leukemia and in the assay on MOLT-4 leukemia were 79.9%, -14.8% (active) and -20.1% (active), respectively.

In the case of `CCC(C)(C)c1ccc(OCCCCN2CCN(c3ccncc3)CC2)cc1`, the growth is 63.2% in the assay with SK-MEL-2 melanoma; 28% in the assay on EKVX NSCLC; 40.2% in the assay with UO-31 renal; 70.8% in the assay on TK-10 renal; 68.9% in the assay on ACHN renal; 43.5% with CAKI-1 renal. Also, the growth in the assay with A498 renal was 88.9%; in the assay with CCRF-CEM leukemia, 2.23% (active); with MOLT-4 leukemia it was 1.66% (active).

In the case of `O=C(O)c1ccc(-c2ccc(/C=N/NC(=O)c3[nH]c4ccc(Br)cc4c3-c3ccccc3)o2)cc1`, the growth is -16.5% (active) in the assay on SK-MEL-2 melanoma; 22.3% in the assay with EKVX NSCLC; 24.5% with UO-31 renal; 41.2% in the assay with TK-10 renal; 32.5% with ACHN renal; 38.5% with CAKI-1 renal. Besides, the growth was 98.5% in the assay with A498 renal, -0.481% (active) with CCRF-CEM leukemia and 14.1% in the assay with MOLT-4 leukemia.

Take `O=c1onc(-c2cc3ccccc3nc2Cl)n1-c1cccc2ccccc12`: the growth in the assay on SK-MEL-2 melanoma is 19.6%; in the assay on EKVX NSCLC, 29.5%; in the assay on UO-31 renal, 38.2%; in the assay on TK-10 renal, 78.6%; with ACHN renal, 50.4%; with CAKI-1 renal it was 29.1%. For the same compound, the growth is 90.8% in the assay on A498 renal, 33% in the assay with CCRF-CEM leukemia and 24.5% with MOLT-4 leukemia.

As to `Cc1cc(=O)oc2cc(OCCOc3ccc(/C=C/C(=O)Nc4ccccc4N)cc3)ccc12`, the growth is 59.1% in the assay with SK-MEL-2 melanoma; 38.8% in the assay with EKVX NSCLC; 7.73% (active) in the assay with UO-31 renal; 43.3% in the assay with TK-10 renal; 37.1% in the assay on ACHN renal; 30.7% in the assay with CAKI-1 renal. The growth is 14.4% in the assay on A498 renal, 6.51% (active) with CCRF-CEM leukemia and 4.54% (active) in the assay with MOLT-4 leukemia.

For `Nc1cccc(SCc2cc3ccccc3[nH]c2=O)c1`, the growth in the assay on SK-MEL-2 melanoma is 56.4%; in the assay with EKVX NSCLC, 43.4%; with UO-31 renal, 39.1%; with TK-10 renal, 64.3%; with ACHN renal, 17.6%; with CAKI-1 renal it was 34.2%. For the same compound, the growth in the assay with A498 renal is 69.7%; in the assay on CCRF-CEM leukemia, 33%; with MOLT-4 leukemia, 36.1%.

Turning to `Cc1ccc(C(=O)CSc2nc3ccc(F)cc3c(=O)n2-c2ccc(Cl)cc2)cc1`, the growth is 99.1% in the assay with SK-MEL-2 melanoma; 51.1% with EKVX NSCLC; 56.4% with UO-31 renal; 83.7% in the assay with TK-10 renal; 33.3% in the assay with ACHN renal; 10.1% in the assay with CAKI-1 renal. The growth in the assay with A498 renal was 55.7%; in the assay on CCRF-CEM leukemia, 75.8%; in the assay with MOLT-4 leukemia, 82.4%.
